Three molecules from PubChem BioAssay (EPA / NIEHS) can be followed below.

Active and inactive are the calls of the source. How the source made its calls: active means hit-call score of the fitted dose curve at least 0.9, where 1 is the maximum; inactive means score below 0.9.

Common to all, as to details: mRNA level, 48 h; actives raise or lower the signal
Read-out in assay [1]: Bcl-2 (BAX) gene, BAX (gene 581)
Description: LTEA_HepaRG_BAX: Life Technologies and Expression Analysis (LTEA) Assay for Bcl-2 (BAX) gene using HepaRG (AID 2283470). Put shortly:
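Gene expression measured by Fluidigm qRT-PCR with three housekeeping genes for normalisation. HepaRG cells, plated 48 h beforehand, treated 48 h at up to 100 uM (8-point, half-log) in 0.5% DMSO. Bidirectional fitting versus DMSO.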

Read-out in assay [2]: adenosine kinase (ADK) gene, ADK (gene 132)
Description: LTEA_HepaRG_ADK: Life Technologies and Expression Analysis (LTEA) Assay for adenosine kinase (ADK) gene using HepaRG (AID 2283471). The procedure, abridged:
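HepaRG (human liver), 48 h chemical exposure, 8-pt half-log series, top 100 uM, 0.5% DMSO vehicle. Readout: ADK mRNA by qRT-PCR vs housekeeping genes; bidirectional curve fit relative to DMSO baseline.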

Read-out in assay [3]: Alpha-fetoprotein (AFP) gene, AFP (gene 174)
Description: LTEA_HepaRG_AFP: Life Technologies and Expression Analysis (LTEA) Assay for Alpha-fetoprotein (AFP) gene using HepaRG (AID 2283472). Put shortly: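 AFP transcript measured by TaqMan qRT-PCR with three housekeeping genes for normalization, after 48 h chemical treatment of HepaRG cells (top 100 uM, half-log steps, 0.5% DMSO). Gain or loss fitted against vehicle.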

Read-out in a further assay: BCL2L11 (gene 10018)
The assay can be described thus: LTEA_HepaRG_BCL2L11: Life Technologies and Expression Analysis (LTEA) Assay for Bcl-2 (BCL2L11) gene using HepaRG (AID 2283473). The procedure, abridged:
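Read-out is BCL2L11 transcript level by qRT-PCR, normalized to three housekeeping genes and fitted bidirectionally against 0.5% DMSO vehicle. HepaRG cells received chemicals for 48 h in serum-free induction medium, 100 uM down in half-log dilutions.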

Read-out in assay [4]: Apoptosis regulator Bcl-2 (Homo sapiens) (UniProt P10415)
Description: LTEA_HepaRG_BCL2: Life Technologies and Expression Analysis (LTEA) Assay for Bcl-2 gene using HepaRG (AID 2283475). Put shortly:
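qRT-PCR of BCL2 transcript, normalized to three housekeeping genes (ACTB, GAPDH, POLR2A), after 48 h chemical exposure of HepaRG cells; concentrations top 100 uM with half-log dilutions, 0.5% DMSO vehicle, duplicates; changes up or down fitted relative to vehicle.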

Read-out in assay [5]: Bcl-2 (BID) gene, BID (gene 637)
The assay can be described thus: LTEA_HepaRG_BID: Life Technologies and Expression Analysis (LTEA) Assay for Bcl-2 (BID) gene using HepaRG (AID 2283476). Put shortly:
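Duplicate 48 h treatments of HepaRG cells in serum-free induction medium spanned 100 uM downward in half-log steps, 0.5% DMSO. Transcript change quantified by qRT-PCR against three housekeeping genes, fitted up or down versus DMSO.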

Read-out in another assay: Caspase-3 (Homo sapiens) (UniProt P42574)
Description: LTEA_HepaRG_CASP3: Life Technologies and Expression Analysis (LTEA) Assay for cysteine-aspartic acid protease (CASP3) using HepaRG (AID 2283477). Put shortly: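 Read-out is CASP3 mRNA level by TaqMan qRT-PCR in human HepaRG cells after 48 h chemical exposure. Eight half-log concentrations topping at 100 uM were tested in 0.5% DMSO; gain or loss was fitted relative to DMSO.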

Read-out in assay [6]: Cytochrome P450 (CYP1A2), CYP1A2 (gene 1544)
Description: LTEA_HepaRG_CYP1A2: Life Technologies and Expression Analysis (LTEA) Assay for Cytochrome P450 (CYP1A2) using HepaRG (AID 2283479). The procedure, abridged: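 CYP1A2 transcript induction or loss, quantified by Fluidigm qRT-PCR against three housekeeping genes, was fitted bidirectionally against 0.5% DMSO controls. Human HepaRG cells received eight half-log concentrations from 100 uM over 48 h.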

Read-out in assay [7]: cysteine-aspartic acid protease (CASP8), CASP8 (gene 841)
Description: LTEA_HepaRG_CASP8: Life Technologies and Expression Analysis (LTEA) Assay for cysteine-aspartic acid protease (CASP8) using HepaRG (AID 2283480). The procedure, abridged: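 Concentration-response in duplicate up to 100 uM (half-log steps, 0.5% DMSO) on differentiated HepaRG cultures for 48 h. Expression change of CASP8 mRNA is determined by TaqMan qRT-PCR with housekeeping-gene normalization.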

Read-out in assay [8]: Cytochrome P450 (CYP2B6), CYP2B6 (gene 1555)
The assay can be described thus: LTEA_HepaRG_CYP2B6: Life Technologies and Expression Analysis (LTEA) Assay for Cytochrome P450 (CYP2B6) using HepaRG (AID 2283481). The procedure, abridged:
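HepaRG cells plated 48 h, switched to serum-free induction medium, then dosed 48 h (8 points, half-log from 100 uM, 0.5% DMSO). RNA isolated; CYP2B6 expression measured by qRT-PCR; gain or loss fitted relative to DMSO.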

Read-out in assay [9]: Cytochrome P450 2C19 (Homo sapiens) (UniProt P33261)
The assay can be described thus: LTEA_HepaRG_CYP2C19: Life Technologies and Expression Analysis (LTEA) Assay for CYP2C19 using HepaRG (AID 2283482). The procedure, abridged: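 Transcript levels of CYP2C19 were quantified by qRT-PCR after HepaRG cells were treated for 48 hours with test chemicals up to 100 uM (eight half-log concentrations, 0.5% DMSO vehicle). Gain or loss of signal was fitted relative to DMSO.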

Read-out in another assay: CYP2C8 (gene 1558)
The assay can be described thus: LTEA_HepaRG_CYP2C8: Life Technologies and Expression Analysis (LTEA) Assay for CYP2C8 using HepaRG (AID 2283483). Put shortly: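 This is a transcriptional endpoint in HepaRG cultures: 48 h exposure, highest concentration 100 uM. CYP2C8 mRNA is quantified by TaqMan qRT-PCR.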

Read-out in a further assay: CYP2C9 (gene 1559)
Description: LTEA_HepaRG_CYP2C9: Life Technologies and Expression Analysis (LTEA) Assay for CYP2C9 using HepaRG (AID 2283484). The procedure, abridged:
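Eight-point concentration-response (highest 100 uM, half-log dilutions) in HepaRG cells for 48 h; CYP2C9 expression by qRT-PCR normalized to ACTB, GAPDH, POLR2A. Bidirectional fit, DMSO baseline.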

Read-out in a further assay: CYP2E1 (gene 1571)
Description: LTEA_HepaRG_CYP2E1: Life Technologies and Expression Analysis (LTEA) Assay for CYP2E1 using HepaRG (AID 2283485). The procedure, abridged:
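CYP2E1 transcript measured by Fluidigm qRT-PCR against three housekeeping genes in human HepaRG cells treated 48 h (top 100 uM, half-log steps, 0.5% DMSO vehicle). Gain or loss fitted relative to DMSO baseline.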

Read-out in the next assay: CYP4A11 (gene 1579)
Description: LTEA_HepaRG_CYP4A11: Life Technologies and Expression Analysis (LTEA) Assay for CYP4A11 using HepaRG (AID 2283486). Put shortly: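 HepaRG, 48 h chem exposure, 8 conc (100 uM top, half-log), 0.5% DMSO vehicle; qRT-PCR readout, housekeeping-gene normalized; bidirectional curve fit vs DMSO baseline.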

Read-out in assay [10]: DNA damage-inducible transcript 3 (DDIT3), DDIT3 (gene 1649)
Description: LTEA_HepaRG_DDIT3: Life Technologies and Expression Analysis (LTEA) Assay for DNA damage-inducible transcript 3 (DDIT3) using HepaRG (AID 2283488). Put shortly:
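DDIT3 transcript was quantified by qRT-PCR with ACTB/GAPDH/POLR2A normalization after 48 h chemical treatment of differentiated HepaRG cells in 0.5% DMSO. Dosing was eight-point, half-log, top 100 uM, duplicate wells. Curves fitted bidirectionally versus DMSO.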

Read-out in assay [11]: Pro-epidermal growth factor (Homo sapiens) (UniProt P01133)
The assay can be described thus: LTEA_HepaRG_EGF: Life Technologies and Expression Analysis (LTEA) Assay for Epidermal growth factor (EGF) using HepaRG (AID 2283489). The procedure, abridged:
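HepaRG, 48 h dosing, 100 uM top, half-log x8, 0.5% DMSO. Readout: TaqMan qRT-PCR (Fluidigm array), housekeeping-normalized. Gain or loss of signal fit vs DMSO.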

Read-out in assay [12]: Apolipoprotein A-V (APOA5) gene, APOA5 (gene 116519)
Description: LTEA_HepaRG_APOA5: Life Technologies and Expression Analysis (LTEA) Assay for Apolipoprotein A-V (APOA5) gene using HepaRG (AID 2283474). Put shortly:
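Readout is APOA5 transcript level by qRT-PCR on Fluidigm dynamic arrays, normalized to three housekeeping genes. HepaRG cultures received chemicals for 48 h at up to 100 uM (half-log steps, 0.5% DMSO), with gain or loss scored relative to DMSO.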

Read-out in assay [13]: Cytochrome P450 (CYP24A1), CYP24A1 (gene 1591)
Description: LTEA_HepaRG_CYP24A1: Life Technologies and Expression Analysis (LTEA) Assay for Cytochrome P450 (CYP24A1) using HepaRG (AID 2283478). Put shortly:
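HepaRG, 48 h chemical exposure, 8-pt half-log CRC from 100 uM, 0.5% DMSO vehicle, duplicates. Endpoint: CYP24A1 mRNA by Fluidigm TaqMan qRT-PCR, normalized ACTB/GAPDH/POLR2A; gain/loss fit vs DMSO.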

Read-out in assay [14]: Cytochrome P450 3A4 (Homo sapiens) (UniProt P08684)
Description: LTEA_HepaRG_CYP3A4: Life Technologies and Expression Analysis (LTEA) Assay for CYP3A4 using HepaRG (AID 2283487). Put shortly:
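CYP3A4 transcript measured by TaqMan qRT-PCR and normalized to three housekeeping genes after 48 h chemical exposure of human HepaRG cells. Top concentration 100 uM, half-log steps, 0.5% DMSO vehicle; gain or loss fitted against DMSO baseline.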

A word on the AC50: it is the concentration at which the activity in the assay is half-maximal.

Sequence of Apoptosis regulator Bcl-2 (Homo sapiens) (P10415 whole entry, looked up): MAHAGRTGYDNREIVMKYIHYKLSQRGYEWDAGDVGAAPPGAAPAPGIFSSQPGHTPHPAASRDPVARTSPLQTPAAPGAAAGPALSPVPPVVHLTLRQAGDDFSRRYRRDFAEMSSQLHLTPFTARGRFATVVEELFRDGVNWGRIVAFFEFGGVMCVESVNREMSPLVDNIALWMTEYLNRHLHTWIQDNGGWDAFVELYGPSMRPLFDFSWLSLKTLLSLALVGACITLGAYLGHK
Sequence of Caspase-3 (Homo sapiens) (P42574 whole entry, looked up): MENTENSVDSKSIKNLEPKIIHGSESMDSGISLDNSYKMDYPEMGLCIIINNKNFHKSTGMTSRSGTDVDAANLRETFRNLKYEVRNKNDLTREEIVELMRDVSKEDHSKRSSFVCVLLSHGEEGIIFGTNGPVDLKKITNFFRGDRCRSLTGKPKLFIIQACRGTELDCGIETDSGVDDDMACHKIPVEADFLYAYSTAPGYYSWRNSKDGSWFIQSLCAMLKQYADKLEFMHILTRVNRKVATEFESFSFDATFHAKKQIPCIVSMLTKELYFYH
Sequence of Cytochrome P450 2C19 (Homo sapiens) (P33261 whole entry, looked up): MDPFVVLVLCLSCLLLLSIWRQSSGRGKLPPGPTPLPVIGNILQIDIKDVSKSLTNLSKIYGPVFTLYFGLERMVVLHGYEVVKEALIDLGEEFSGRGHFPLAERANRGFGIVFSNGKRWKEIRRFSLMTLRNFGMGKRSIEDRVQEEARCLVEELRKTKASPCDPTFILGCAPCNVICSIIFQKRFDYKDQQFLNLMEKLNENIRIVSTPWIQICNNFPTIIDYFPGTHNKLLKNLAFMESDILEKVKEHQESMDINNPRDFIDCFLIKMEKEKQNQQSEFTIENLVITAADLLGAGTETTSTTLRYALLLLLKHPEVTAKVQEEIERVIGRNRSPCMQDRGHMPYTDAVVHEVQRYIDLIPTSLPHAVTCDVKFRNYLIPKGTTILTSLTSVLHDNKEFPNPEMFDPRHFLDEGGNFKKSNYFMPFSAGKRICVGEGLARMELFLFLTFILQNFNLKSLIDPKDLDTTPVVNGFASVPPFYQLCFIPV
Sequence of Cytochrome P450 3A4 (Homo sapiens) (P08684 whole entry, looked up): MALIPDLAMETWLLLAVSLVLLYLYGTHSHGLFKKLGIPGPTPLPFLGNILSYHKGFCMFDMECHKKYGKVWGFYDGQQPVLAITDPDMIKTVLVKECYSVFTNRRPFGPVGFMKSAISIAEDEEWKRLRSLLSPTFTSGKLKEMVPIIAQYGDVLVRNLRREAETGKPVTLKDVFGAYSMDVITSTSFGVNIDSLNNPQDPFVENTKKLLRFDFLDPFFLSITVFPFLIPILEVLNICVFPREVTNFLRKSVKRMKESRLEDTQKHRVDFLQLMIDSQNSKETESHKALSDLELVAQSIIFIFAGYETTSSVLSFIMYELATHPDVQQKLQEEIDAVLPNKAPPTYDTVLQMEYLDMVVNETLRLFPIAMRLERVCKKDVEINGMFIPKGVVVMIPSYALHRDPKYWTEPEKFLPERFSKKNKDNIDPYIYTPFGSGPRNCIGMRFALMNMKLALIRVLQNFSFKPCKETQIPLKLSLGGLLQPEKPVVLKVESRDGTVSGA

In the case of `CC[C@@H]1C[C@H](N(Cc2cc(C(F)(F)F)cc(C(F)(F)F)c2)C(C)=O)c2cc(C(F)(F)F)ccc2N1C(=O)OC(C)C`, the call (in assay [1]; in assay [2]; in assay [3]; in the assay with BCL2L11 (gene 10018); in [4]; in [5]) was inactive. In addition, the call (with Caspase-3 (Homo sapiens); in assay [7]; with CYP2C9 (gene 1559); in assay [10]; in [11]) was inactive. For the same molecule, the AC50 in assay [6] was 21.3 µM (active); in [8], 0.735 µM (active); in assay [9], 0.507 µM (active); with CYP2C8 (gene 1558), 0.814 µM (active); with CYP2E1 (gene 1571), 3.17 µM (active); with CYP4A11 (gene 1579) it was 15.6 µM (active).
For the molecule `CC(=O)N1CCN(c2ccc(OC[C@H]3CO[C@](Cn4ccnc4)(c4ccc(Cl)cc4Cl)O3)cc2)CC1`, the AC50 in assay [1] was 11.8 µM (active); in assay [2] it was 65 µM (active); in [3] it was 19.1 µM (active); in [12], 17.8 µM (active); in [4] it was 11.5 µM (active); in assay [6], 26 µM (active). For the same molecule, the AC50 was 82.8 µM (active) in assay [7]; 12.7 µM (active) in [8]; 22.9 µM (active) in the assay with CYP2C8 (gene 1558); 12.7 µM (active) with CYP2C9 (gene 1559); 12.9 µM (active) with CYP2E1 (gene 1571); 12.4 µM (active) with CYP4A11 (gene 1579). The AC50 in [10] is 12.9 µM (active). Moreover, the call (in the assay with BCL2L11 (gene 10018); in [5]; with Caspase-3 (Homo sapiens)) was inactive.
On to `O=c1[nH]sc2ccccc12`, for which the molecule was classed as inactive (in assay [1]; in assay [2]; in assay [3]; with BCL2L11 (gene 10018); in assay [4]; in assay [5]). Moreover, the outcome (with Caspase-3 (Homo sapiens); in assay [13]; in [7]; in assay [8]; in assay [9]; with CYP2C8 (gene 1558)) was inactive. In addition, the call (in the assay with CYP2C9 (gene 1559); with CYP2E1 (gene 1571); with CYP4A11 (gene 1579); in assay [14]; in assay [10]; in [11]) was inactive. The AC50 in assay [6] is 80.3 µM (active).
